# Where two headings read alike, the source gives them in different places.
# Test system: PKN1
# Details: read-out: apparent Kd, n = 1
substance,measurement,setting,value
Lestaurtinib,potency estimated from few doses,"compound concentrations:100 nM and 1000 nM (sheet 'Lestaurtinib' of Supplementary Table 1),run:Lestaurtinib_02364_R2,Plate:MR002",487 nM
same,potency estimated from few doses,"compound concentrations:100 nM and 1000 nM (sheet 'Lestaurtinib' of Supplementary Table 1),run:Lestaurtinib_02364_R3,Plate:MR002",408 nM
same,potency estimated from few doses,"compound concentrations:100 nM and 1000 nM (sheet 'Lestaurtinib' of Supplementary Table 1),run:Lestaurtinib_02367_R1,Plate:MR003",440 nM
same,potency estimated from few doses,"compound concentrations:100 nM and 1000 nM (sheet 'Lestaurtinib' of Supplementary Table 1),run:Lestaurtinib_02367_R2,Plate:MR003",488 nM
same,potency estimated from few doses,"compound concentrations:100 nM and 1000 nM (sheet 'Lestaurtinib' of Supplementary Table 1),run:Lestaurtinib_02381_R1,Plate:MR004",350 nM
same,potency estimated from few doses,"compound concentrations:100 nM and 1000 nM (sheet 'Lestaurtinib' of Supplementary Table 1),run:Lestaurtinib_02381_R2,Plate:MR004",390 nM
same,potency estimated from few doses,"compound concentrations:100 nM and 1000 nM (sheet 'Lestaurtinib' of Supplementary Table 1),run:Lestaurtinib_02381_R3,Plate:MR004",242 nM
same,potency estimated from few doses,"compound concentrations:100 nM and 1000 nM (sheet 'Lestaurtinib' of Supplementary Table 1),run:Lestaurtinib_02407_R1,Plate:MR005",519 nM
same,potency estimated from few doses,"compound concentrations:100 nM and 1000 nM (sheet 'Lestaurtinib' of Supplementary Table 1),run:Lestaurtinib_02422_R1,Plate:MR006",327 nM
same,potency estimated from few doses,"compound concentrations:100 nM and 1000 nM (sheet 'Lestaurtinib' of Supplementary Table 1),run:Lestaurtinib_02422_R2,Plate:MR006",52.5 nM
same,potency estimated from few doses,"compound concentrations:100 nM and 1000 nM (sheet 'Lestaurtinib' of Supplementary Table 1),run:Lestaurtinib_02437_R1,Plate:MR007",578 nM
same,potency estimated from few doses,"compound concentrations:100 nM and 1000 nM (sheet 'Lestaurtinib' of Supplementary Table 1),run:Lestaurtinib_02437_R2,Plate:MR007",490 nM
same,potency estimated from few doses,"compound concentrations:100 nM and 1000 nM (sheet 'Lestaurtinib' of Supplementary Table 1),run:Lestaurtinib_02438_R1,Plate:MR008",516 nM
same,potency estimated from few doses,"compound concentrations:100 nM and 1000 nM (sheet 'Lestaurtinib' of Supplementary Table 1),run:Lestaurtinib_02438_R2,Plate:MR008",520 nM
same,potency estimated from few doses,"compound concentrations:100 nM and 1000 nM (sheet 'Lestaurtinib' of Supplementary Table 1),run:Lestaurtinib_02438_R3,Plate:MR008",483 nM
same,potency estimated from few doses,"compound concentrations:100 nM and 1000 nM (sheet 'Lestaurtinib' of Supplementary Table 1),run:Lestaurtinib_02443_R1,Plate:MR009",429 nM
same,potency estimated from few doses,"compound concentrations:100 nM and 1000 nM (sheet 'Lestaurtinib' of Supplementary Table 1),run:Lestaurtinib_02443_R2,Plate:MR009",415 nM
same,potency estimated from few doses,"compound concentrations:100 nM and 1000 nM (sheet 'Lestaurtinib' of Supplementary Table 1),run:Lestaurtinib_02443_R3,Plate:MR009",397 nM
same,potency estimated from few doses,"compound concentrations:100 nM and 1000 nM (sheet 'Lestaurtinib' of Supplementary Table 1),run:Lestaurtinib_02473_R1,Plate:MR010",430 nM
same,potency estimated from few doses,"compound concentrations:100 nM and 1000 nM (sheet 'Lestaurtinib' of Supplementary Table 1),run:Lestaurtinib_02473_R2,Plate:MR010",385 nM
same,potency estimated from few doses,"compound concentrations:100 nM and 1000 nM (sheet 'Lestaurtinib' of Supplementary Table 1),run:Lestaurtinib_02482_R1,Plate:MR011",508 nM
same,potency estimated from few doses,"compound concentrations:100 nM and 1000 nM (sheet 'Lestaurtinib' of Supplementary Table 1),run:Lestaurtinib_02482_R2,Plate:MR011",460 nM
same,potency estimated from few doses,"compound concentrations:100 nM and 1000 nM (sheet 'Lestaurtinib' of Supplementary Table 1),run:Lestaurtinib_02482_R3,Plate:MR011",432 nM
same,potency estimated from few doses,"compound concentrations:100 nM and 1000 nM (sheet 'Lestaurtinib' of Supplementary Table 1),run:Lestaurtinib_02487_R3,Plate:MR012",500 nM
same,potency estimated from few doses,"compound concentrations:100 nM and 1000 nM (sheet 'Lestaurtinib' of Supplementary Table 1),run:Lestaurtinib_02496_R1,Plate:MR013",473 nM
same,potency estimated from few doses,"compound concentrations:100 nM and 1000 nM (sheet 'Lestaurtinib' of Supplementary Table 1),run:Lestaurtinib_02496_R2,Plate:MR013",455 nM
same,potency estimated from few doses,"compound concentrations:100 nM and 1000 nM (sheet 'Lestaurtinib' of Supplementary Table 1),run:Lestaurtinib_02496_R3,Plate:MR013",459 nM
same,potency estimated from few doses,"compound concentrations:100 nM and 1000 nM (sheet 'Lestaurtinib' of Supplementary Table 1),run:Lestaurtinib_02566_R1,Plate:MR014",512 nM
same,potency estimated from few doses,"compound concentrations:100 nM and 1000 nM (sheet 'Lestaurtinib' of Supplementary Table 1),run:Lestaurtinib_02566_R3,Plate:MR014",539 nM
same,potency estimated from few doses,"compound concentrations:100 nM and 1000 nM (sheet 'Lestaurtinib' of Supplementary Table 1),run:Lestaurtinib_02572_R1,Plate:MR015",628 nM
same,potency estimated from few doses,"compound concentrations:100 nM and 1000 nM (sheet 'Lestaurtinib' of Supplementary Table 1),run:Lestaurtinib_02572_R2,Plate:MR015",517 nM
same,potency estimated from few doses,"compound concentrations:100 nM and 1000 nM (sheet 'Lestaurtinib' of Supplementary Table 1),run:Lestaurtinib_02572_R3,Plate:MR015",559 nM
same,potency estimated from few doses,"compound concentrations:100 nM and 1000 nM (sheet 'Lestaurtinib' of Supplementary Table 1),run:Lestaurtinib_02577_R2,Plate:MR016",613 nM
same,potency estimated from few doses,"compound concentrations:100 nM and 1000 nM (sheet 'Lestaurtinib' of Supplementary Table 1),run:Lestaurtinib_02577_R3,Plate:MR016",470 nM
same,potency estimated from few doses,"compound concentrations:100 nM and 1000 nM (sheet 'Lestaurtinib' of Supplementary Table 1),run:Lestaurtinib_02584_R1,Plate:MR017",493 nM
same,potency estimated from few doses,"compound concentrations:100 nM and 1000 nM (sheet 'Lestaurtinib' of Supplementary Table 1),run:Lestaurtinib_02584_R2,Plate:MR017",437 nM
same,potency estimated from few doses,"compound concentrations:100 nM and 1000 nM (sheet 'Lestaurtinib' of Supplementary Table 1),run:Lestaurtinib_02584_R3,Plate:MR017",508 nM
same,potency estimated from few doses,"compound concentrations:100 nM and 1000 nM (sheet 'Lestaurtinib' of Supplementary Table 1),run:Lestaurtinib_02601_R1,Plate:MR018",580 nM
same,potency estimated from few doses,"compound concentrations:100 nM and 1000 nM (sheet 'Lestaurtinib' of Supplementary Table 1),run:Lestaurtinib_02601_R2,Plate:MR018",523 nM
same,potency estimated from few doses,"compound concentrations:100 nM and 1000 nM (sheet 'Lestaurtinib' of Supplementary Table 1),run:Lestaurtinib_02601_R3,Plate:MR018",615 nM
same,potency estimated from few doses,"compound concentrations:100 nM and 1000 nM (sheet 'Lestaurtinib' of Supplementary Table 1),run:Lestaurtinib_02606_R3,Plate:MR019",534 nM
same,potency estimated from few doses,"compound concentrations:100 nM and 1000 nM (sheet 'Lestaurtinib' of Supplementary Table 1),run:Lestaurtinib_02624_R1,Plate:MR020",496 nM
